# Source: PubChem (several laboratories)
# Hits are enriched below; roughly 4% of the tested compounds scored in any of these assays.
# Mtb UGM inh: blocks M. tuberculosis UGM enzyme; P9WIQ1; purified UGM, fluorescence polarization probe displacement; inhibition, % at 10 µM; 0.06% of 320,000 active; AID 504406; in the data active = inhibition above about 10%, passing the limit was not always enough; inconclusive = no clear call, values can overlap the other calls
# Target sequence (P9WIQ1 whole entry, looked up): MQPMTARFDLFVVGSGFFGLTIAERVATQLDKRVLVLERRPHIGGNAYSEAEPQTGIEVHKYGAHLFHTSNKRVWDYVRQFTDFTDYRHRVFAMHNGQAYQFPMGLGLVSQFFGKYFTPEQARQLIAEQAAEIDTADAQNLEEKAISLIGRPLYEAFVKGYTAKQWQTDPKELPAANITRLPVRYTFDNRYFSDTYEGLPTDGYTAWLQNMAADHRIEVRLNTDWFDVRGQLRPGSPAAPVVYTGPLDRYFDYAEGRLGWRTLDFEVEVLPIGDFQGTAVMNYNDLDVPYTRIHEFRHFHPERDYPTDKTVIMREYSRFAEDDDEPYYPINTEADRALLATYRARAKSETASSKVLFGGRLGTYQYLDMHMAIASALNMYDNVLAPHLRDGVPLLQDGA
# GDH-TPI counter: GDH-TPI coupled enzyme inhibition counter-screen; inhibition, % at 4.8 µM; 1.2% of 360,000 active; GDH-TPI coupled enzyme counterscreen, NADH absorbance; in the data active = inhibition above about 30%;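 also: 0% = DMSO wells and 100% = wells lacking the enzyme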
# Mtb betalactam: beta-lactam sensitization of Mtb H37Rv. 0.27% of 330,000 active. M. tuberculosis H37Rv growth with meropenem, percent inhibition. AID 434955. inhibition, % at 25 µM;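 also: growth measured after seven days incubation then overnight dye step; 0% = bacteria only wells and 100% = bacteria with antibiotic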
# Rv3671c inh: inhibits the M. tuberculosis serine protease Rv3671c; inhibition, % at 5.96 µM; 0.048% of 320,000 active; AID 2606; in the data active = inhibition above about 38%;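 also: extracellular domain of Rv3671c used as enzyme; 0% = enzyme with DMSO and 100% = no enzyme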
# RecA intein inh: Mtb RecA intein splicing inhibition; P9WHJ3; cell-free RecA intein splicing, fluorescence; inhibition, % (concentration not given with the values); 0.75% of 290,000 active; AID 2221; in the data active = inhibition above about 30%; inconclusive = no clear call, values can overlap the other calls;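 also: 0% = vehicle wells and 100% = reference inhibitor control wells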
# Mtb FBA inh: Mtb fructose-bisphosphate aldolase inhibition; purified M. tuberculosis FBA, fluorescence read-out; inhibition, % at 1 µM; 2.3% of 360,000 active; AID 588726; in the data active = inhibition above about 27%;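 also: 0% = vehicle and 100% = reference inhibitor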
# GFP chromophore: counter-screen GFP chromophore formation inhibition; EC50, µM; AID 434968; cell-free GFP chromophore formation, fluorescence; shares compounds with RecA intein inh; 83% of 2,100 active
# The depositor's hits bear a star; ? = inconclusive; nt = not tested or not shown. Unless noted, no rule for the calls is given here.
SMILES,Mtb UGM inh,GDH-TPI counter,Mtb betalactam,Rv3671c inh,RecA intein inh,Mtb FBA inh,GFP chromophore
COc1cccc(C(=O)Nc2ccccc2NC(=O)c2cccc(OC)c2)c1,1.2,6.5,-9.7,3.2,-1.9,-1.3,nt
O=C(Cc1cc(=O)[nH][nH]1)N/N=C/c1ccccc1Cl,-3.3,nt,1.6,-39.8,74.0*,nt,7.7*
CCCCCc1c2c(cc(O)c1C(=O)O)OC(=O)c1c(cc(OC)cc1C(=O)CCCC)O2,5.8,2.8,2.4,1.9,30.8*,-0.9,12.1*
CC(C)CN(C(=O)c1cc(Cl)nc2ccccc12)C1CCS(=O)(=O)C1 (stereo unspecified),nt,3.2,nt,nt,nt,3.0,nt
Cc1ccc(-c2ccc(C3C(C#N)=C(N)Oc4n[nH]c(C)c43)o2)cc1 (stereo unspecified),-2.7,17.8,97.5,0.4,67.5*,-1.5,36.2*
O=C(N/N=C/c1cc(Cl)cc([N+](=O)[O-])c1O)c1ccccc1NS(=O)(=O)c1cccs1,3.2,13.0,9.1,0.2,33.2*,-0.2,>38
C/C(CC(=O)Nc1ccc(F)cc1)=N\NC(=O)COc1ccccc1,1.7,-1.9,0.5,-1.0,65.8*,1.3,21.8*
CC(=O)N(C1=C(N)C(=O)c2ccccc2C1=O)c1ccccc1,-2.3,-2.1,-5.8,-34.9,87.5*,-3.0,4.34*
COC(=O)c1cc(NC(=O)Nc2ccccc2OC)cc(C(=O)OC)c1,-3.5,5.5,8.6,-12.6,39.7*,1.6,>38
COC(CNC(=O)Cc1c(C)nc2c(-c3ccccc3)c(C)nn2c1C)OC,-5.6,-1.6,-2.4,-6.4,-0.8,-12.1,nt
COc1ccccc1NC(=O)c1cnc(SCC(=O)NCC2CCCO2)n(C)c1=O (stereo unspecified),0.7,28.5,78.7,-1.2,45.1*,-1.2,>38
COc1ccc(CNCc2ccncc2)c(OC)c1,4.4,-5.5,-2.7,-9.8,-2.4,3.1,nt
Oc1ccc(/C=N/Nc2nn3cnnc3c3ccccc23)cc1,1.2,16.0,-3.6,1.8,-5.6,-3.3,nt
O=S(=O)(Nc1c(O)ccc2ccccc12)c1ccccc1,3.0,-7.6,10.4,-8.2,93.3*,-0.3,2.2*
O=S(=O)(Nc1c(O)ccc2ccccc12)c1ccc(F)cc1,3.3,2.4,1.8,-6.2,95.4*,2.0,3.04*
COc1ccc([C@H]2CC(=O)C=C(c3ccc4cc[nH]c4c3)C2)cc1,5.1,27.4,69.5,-30.0,nt,4.2,nt
CC(=O)N1CC2(c3ccccc3)CN(C(C)=O)CC(c3ccccc3)(C1)C2=O,1.2,2.6,-3.9,12.3,61.7*,4.2,>38
[O-][n+]1c2c(nc3c1-c1ccccc1C3O)CCCC2 (stereo unspecified),2.2,nt,-3.5,-8.8,40.7*,nt,32.9*
CCOC(=O)C1(C)CCN1C(=O)c1cccc(C#N)c1 (stereo unspecified),nt,2.2,nt,nt,nt,-0.8,nt
O=C(OCn1ncc(Br)c(Br)c1=O)c1ccc(F)cc1,-2.8,-0.8,100.1,-4.7,72.6*,0.0,2.18*
CN(CC(=O)Nc1ccccc1Br)C(=O)CCCSc1nc2ccccc2[nH]1,1.8,3.8,-0.9,4.0,2.3,2.3,nt
Cc1cc(C(=O)COC(=O)c2cccc(NS(C)(=O)=O)c2)c(C)n1CC1CCCO1 (stereo unspecified),-0.9,9.8,4.9,-0.9,nt,0.2,nt
CC1=NNC(=O)/C1=C\c1cn(-c2ccccc2)nc1-c1ccccc1,-1.0,9.2,71.5,-5.6,97.4*,-3.9,1.77*
CCOc1ccc(C(c2c(C)[nH][nH]c2=O)c2c(C)[nH][nH]c2=O)cc1OC,-0.4,1.7,-4.5,-18.0,94.5*,-0.7,0.442*
Cn1c(O)c(C=Nc2cccc(C(F)(F)F)c2)c(=O)n(C)c1=O,2.6,21.4,1.7,-29.4,-0.2,-1.5,nt
SMILES,Mtb UGM inh,GDH-TPI counter,Mtb betalactam,Rv3671c inh,RecA intein inh,Mtb FBA inh,GFP chromophore
COC(=O)C1=C(C)NC2=C(C(=O)CCC2)C1c1ccsc1 (stereo unspecified),nt,nt,nt,nt,-8.6,nt,nt
Cc1ccc(-c2cc(C(=O)Nc3cc(C)on3)c3ccccc3n2)cc1,1.0,16.2,-4.5,-5.4,1.0,11.0,nt
C#CCOc1ccc(OC)cc1C(c1c(C)[nH][nH]c1=O)c1c(C)[nH][nH]c1=O,1.2,-10.0,-2.0,nt,94.9*,2.0,0.413*
O=C(Nc1ccc2nc3n(c(=O)c2c1)CCCCC3)c1c(F)ccc([N+](=O)[O-])c1F,-1.7,1.7,79.3,-35.4,59.6*,1.6,24.6*
Cc1nn(-c2ccccc2)c2c1C(c1ccccc1)C(C#N)=C(N)O2 (stereo unspecified),0.3,6.0,7.6,-130.2,54.1*,1.6,28.9*
Cc1noc(C)c1COC(=O)Cc1ccc(Br)cc1,1.4,2.2,-2.1,11.3,1.1,3.2,>38
O=C(NCCCN1CCOCC1)c1cc(-c2ccccc2)nc2ccccc12,-1.0,8.3,-1.9,1.6,-2.4,2.2,nt
CN(C)C(=O)CCc1ccc2c3c([nH]c2c1)[C@]1(CCC2CCCC2)[C@@H](C(=O)N2CCOCC2)C[C@H](CC(=O)NCCC2=CCCCC2)C(=O)N1CC3,nt,3.6,nt,nt,nt,-0.9,nt
CCCc1[nH][nH]c(=O)c1C(c1cccc(Cl)c1)C(C#N)C#N (stereo unspecified),-5.1,5.2,-7.1,0.4,51.5*,1.7,9.41*
C=COCCNC(=S)N1CCOCCOCCN(C(=S)NCCOC=C)CCOCC1,1.6,2.2,-4.6,-9.5,2.6,-3.1,nt
COc1c2c(cc3oc(=O)ccc13)OC(C)(C)C=C2,-2.6,27.4,-5.3,-1.6,-2.7,24.2,nt
CCc1cc2c(=O)c(-c3nc4ccccc4n3C)c(C)oc2c(CN2CCN(C)CC2)c1O,-0.1,nt,-1.7,4.2,0.0,nt,nt
COc1ccc(NC(=O)c2cc(-c3cc(C)cc(F)c3)n[nH]2)cc1OC,nt,2.7,nt,nt,nt,-5.6,nt
O=C(Cc1cc(=O)[nH][nH]1)N/N=C/C(Cl)=C/c1ccccc1,-1.3,7.4,2.3,-27.3,81.3*,-1.2,5.98*
Cc1cc2cc(CCNS(C)(=O)=O)c(=O)[nH]c2cc1C,-3.1,10.1,-6.0,-4.3,-0.5,3.2,nt
CCN(c1ccccc1)c1cc2ccccc2c(=O)[nH]1,-2.6,17.7,3.2,-38.5,65.4*,4.0,31.4*
CCC(=O)OC1(C(C)=O)CCC2C3CCC4=CC(=O)CCC4(C)C3CCC21C (stereo unspecified),nt,-0.4,nt,nt,nt,1.9,nt
CCn1c(-c2ccccc2)c(C(=O)CCl)c2ccccc21,2.5,0.0,99.1,3.7,40.3*,6.0,1.6*
Cc1ccc(C(=O)c2coc3cc([N+](=O)[O-])c(O)c([N+](=O)[O-])c23)cc1,3.2,21.1,5.6,-1.5,34.5*,-10.0,36.6*
CCOc1cccc(-c2cc(=O)[nH][nH]2)c1,1.9,-6.9,-16.6,-102.7,96.8*,0.3,2.53*
